Pf apPOL inh – Pf-apPOL DNA polymerase inhibition | inhibition, % at 10 µM | actives 0.25% (n = 210,000) | Recombinant Pf-apPOL, molecular beacon fluorescence, 1.5 h | AID 1794808
mHTT CaM bind – disrupts binding of mutant huntingtin to calmodulin; P42858; actives 3.6% (n = 190,000); inhibition, % at 15 µM; AlphaScreen His-mHTT/GST-CaM binding, luminescence; AID 1671202;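 note: 0% = both proteins with DMSO and 100% = one protein alone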
* = called active by the depositor; i = inactive; x = no result given. The sample as a whole holds a higher share of hits than the screen did. Cut-off read from the data, not from the text of the source: active = inhibition above about 50%; inactive = the rest.

SMILES | Pf apPOL inh | mHTT CaM bind
Cc1cc2c(cc1C)N[C@]1(C[C@H]3CCCC(=O)N4CC[C@@H](C1)[C@@H]34)C(=NC(C)(C)CC(C)(C)C)N2 | -4 | 100*
COC(=O)C1=C(C(=O)OC)SC2(S1)C(C(=O)OC)=C(C(=O)OC)SC1=C2c2cc(OC)ccc2NC1(C)C | x | 63*
NS(=O)(=O)c1ccc(-n2cccc2/C=N/n2cnnc2)cc1 | x | i
O=C(c1ccncc1)N1CCc2c(nc3cc(-c4ccccc4Cl)[nH]n3c2=O)C1 | 2 | 10
Cc1cccc(Nc2nccc(C3CCCN(C(=O)c4ccco4)C3)n2)c1 (configuration not stated) | 0 | 77*
O=C(c1cccc2[nH]ccc12)N1CCCC(c2n[nH]c(C3CC3)n2)C1 (configuration not stated) | -4 | 6
Cc1ccc(C(=O)N2CCCn3nc(-c4ccc(Cl)cc4)cc3C2)s1 | 3 | 71*
Cc1ccc(N=C2C(=O)Nc3cc(Br)c(C)cc32)cc1 | -1 | 55*
COc1ccc(CN2CCc3nc(N4CCN(c5ccccn5)CC4)ncc3C2)c(OC)c1 | 0 | 37
Cn1nc(-c2nc(-c3cccc(F)c3)no2)c2c1CCN(C(=O)c1cccc(F)c1)C2 | -6 | 4
COCCCNC(=O)C1CCN(Cc2cc3ccccc3n2Cc2ccc(F)cc2)CC1 | 3 | 53*
CC(C)C1C(=O)N(Cc2cn(CCC3OCCO3)nn2)CCS(=O)(=O)N1Cc1ccc(-c2ccccc2)cc1 (configuration not stated) | -15 | 44
COc1cccc(OCc2noc(-c3cccc(Cl)c3)n2)c1 | -1 | -43
COc1ccccc1C(=O)Nc1ccc(-c2nc3ccccc3o2)cc1 | -6 | -8
Cn1c(=O)cc2c3c(c(N4CCCCC4)ccc31)C(=O)c1ccccc1-2 | -9 | 55*
Cc1noc(-c2nn(C)c3c2CN(C(=O)CCC2CCCC2)CC3)n1 | -2 | -1
CCOc1cccc2cc(-c3csc(NC(=O)c4ccc([N+](=O)[O-])o4)n3)oc12 | -4 | -6
Cc1ncn(CC(=O)Nc2cccc(Cl)c2)c(=O)c1C | -3 | -4
O=C(c1ccccc1)N1N=C(C(F)(F)F)CC1(O)c1cccc([N+](=O)[O-])c1 (configuration not stated) | -5 | 53*
COc1cc(OC)cc(C(=O)N2CCN(C)c3ccccc32)c1 | 3 | 41
OCc1nc2ccccc2n1CC(O)COc1ccc(Br)cc1 (configuration not stated) | 2 | 73*
O=c1cc(-c2ccccc2)[nH][nH]1 | -6 | 100*
COc1ccc(C(=O)c2ccc(N3CCN(C)CC3)c([N+](=O)[O-])c2)cc1 | -10 | 17
Cc1nn(CC(=O)Nc2cnn(C(C)C)c2)c(C)c1Cl | x | -2
O=[N+]([O-])c1ccc(O)c(C2=NNC(c3ccncc3)C2)c1 (configuration not stated) | -2 | 30
SMILES | Pf apPOL inh | mHTT CaM bind
CC(C)[C@@H](COc1ccccc1)N1CCN(Cc2ccccc2)CCC1=O | -6 | -1
O=C(NCCc1cnc[nH]1)c1cccn2c(=O)c3ccccc3nc12 | -2 | 38
Cc1ccc(C)c(S(=O)(=O)N2CCCC(C)(C(=O)NCc3ccccc3)C2)c1 (configuration not stated) | -4 | -4
O=C(c1ccccc1)N1CCCN(C2CCN(Cc3ccccc3)C2=O)CC1 (configuration not stated) | 5 | -2
CC(C)C1C(=O)N(Cc2cn(CCC3OCCO3)nn2)CCS(=O)(=O)N1Cc1ccc(-c2cccc(CO)c2)cc1 (configuration not stated) | -5 | 45
Cc1cc(NC(=O)c2cc(S(=O)(=O)N3CC(C)OC(C)C3)c(C)o2)no1 (configuration not stated) | 6 | -7
Cc1ccc2nc(/C(C#N)=C/c3cccc(Br)c3)[nH]c2c1 | -2 | -21
O=C1CC(C(=O)N2CCCC2)CN1Cc1cccc(Br)c1 (configuration not stated) | -2 | 2
CC(=O)N1c2ccccc2C(=O)OC1c1sc(Cl)c(Cl)c1Cl (configuration not stated) | 6 | -8
Cc1[nH]c2ccccc2c1C(C[N+](=O)[O-])c1cc(Cl)c2c(c1)OCO2 (configuration not stated) | 1 | 62*
O=C(NCc1ccccn1)c1nc(-c2ccc(Cl)cc2)n2c1CCCCC2 | -1 | 54*
O=C(CSc1nnc(-c2ccco2)o1)c1cccc([N+](=O)[O-])c1 | -7 | -2
Cc1cc(C)c(S(=O)(=O)Nc2cccc(C(=O)O)c2C)c(C)c1 | 34 | 2
Cc1ccc(Cl)cc1NC(=O)c1oc2ccc(S(=O)(=O)N3CCCC3)cc2c1C | -17 | -12
COc1ccc(C2=NN(C(=O)CN3CCCCC3)C(c3ccccc3F)C2)cc1 (configuration not stated) | -8 | 69*
Oc1c(C(Nc2ccccn2)c2ccccc2Br)ccc2cccnc12 (configuration not stated) | -1 | 99*
COc1ccc(OC)c(C2C(C(=O)Nc3ccc(C)cc3C)=C(C)Nc3ncnn32)c1 (configuration not stated) | 1 | 6
Cc1ccc(NC(=O)N2CCC3(CC2)Nc2ccccc2-n2cccc23)cc1 | -6 | 12
CCCN1C(=O)Cc2cc(C(=O)N3CCN(c4cccc(C)c4C)CC3)ccc21 | -2 | 55*
